Assay outcomes from PubChem.
Pf Dd2 inh: blocks in vitro growth of P. falciparum Dd2 | 4.3% of 120,000 active | AID 1347417 | P. falciparum Dd2 growth, SYBR Green, 72 h | Potency, µM (highest dose often 28.9 µM), inactives show top-dose activity, negative = inhibition, usual class: inhibitors; active means well fitted inhibition curve with a large enough effect;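 further: plate controls were DMSO vehicle for no effect and reference drug for full effect; nearly all actives have a fitted effect of over 65% in size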
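Infected erythrocytes (Dd2, 0.3% parasitemia, 2.5% hematocrit final) are added to compound in RPMI-1640/Albumax II medium, grown 72 h at 37C in low oxygen, then lysed with saponin/Triton-X containing SYBR Green and read by fluorescence.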
Starred values were filed as active, the others as inactive; i = inactive; [ ] = another dose, or the depositor's remark. The sample as a whole holds a higher share of hits than the screen did. Potency means the concentration at half of the fitted maximal effect.

SMILES	Pf Dd2 inh
COc1ccc2[nH]c3c(c2c1)CCNC31CCN(C(=O)Cn2nc(C)cc2C)CC1	-21.5%
Cn1cc(-c2cnc(Nc3ccncc3)c3c2CCO3)cn1	-0.8%[44.1 µM]
CCc1nc(-c2nnn3c2COC(c2ccc(OC)cc2)C3)no1 (configuration not stated)	i
COc1ccc(CN2CCC3(CC(c4cccc(C(F)(F)F)c4)=NO3)C2)cc1 (configuration not stated)	3.9%
Cc1cc(C(=O)NC2CCCc3c2[nH]c2c(Cl)cccc32)c2c(C)noc2n1 (configuration not stated)	i
CCCCOc1ccc(C(=O)N2CCC[C@H]2c2nc(-c3ccc(OC)cc3)no2)cc1	11.2µM*
COCCN1C(=O)CC[C@]2(C(=O)NCc3cc(F)ccc3F)CCCC[C@@H]12	-0.5%
Cc1nc(CN2CCOc3c(O)cc(-c4nc5ccccc5s4)cc3C2)no1	-24.9%
O=C1CO[C@H]2CCN(CCCc3ccccc3)CC[C@@H]2N1Cc1ccccc1	3.98µM*
CNC(=O)c1noc([C@@H]2CC(F)(F)CN2C(=O)CC(C)C)n1	i
CC(C)c1ccc(S(=O)(=O)N2CCC3(CCCNC3)C2)cc1 (configuration not stated)	5.01µM*
CN(C1CCCCC1)S(=O)(=O)c1ccc2c(c1)c(=O)c(C(=O)N1CCN(c3ccc(F)cc3)CC1)cn2C	60.1%
COCC(=O)N[C@H]1CCN2C(=O)c3cc(Br)ccc3NC(=O)[C@@H]2C1	-17.7%[44.1 µM]
COc1cccc(N2C(=O)NC(=NC3CCCCC3)C23CCCN(Cc2ccc(F)cc2)C3)c1 (configuration not stated)	12.6µM*
Cc1ccc(S(=O)(=O)NC[C@H]2O[C@@H](CC(=O)N3CCOCC3)[C@H](O)[C@@H]2O)cc1	7.5%[44.1 µM]
COCCCN1C[C@@H]2CN(c3ncnc4c3CCC4)C[C@]2(C(=O)O)C1	-11.3%
O=C([C@@H]1Cc2nc[nH]c2CN1CC1CC1)N1CCCC1	11.9%[44.1 µM]
CN(CC1(CO)CCOCC1)C(=O)c1cc(COc2ccccc2)[nH]n1	-3.7%
C#CCNC(=O)c1cnc2cc(C)nn2c1	3.9%[44.1 µM]
Cc1ccc(C#N)c(N2CCC(c3nnc(Cn4cncn4)n3C)CC2)n1	5.5%
CN1C(=O)CO[C@H](c2ccc(NC(=O)Nc3ccc(F)cc3)cc2)[C@H]1CO	-18.2%[44.1 µM]
COc1ccc(N2C(=O)CS(=O)(=O)C23C(=O)N(Cc2ccccc2)c2ccccc23)cc1 (configuration not stated)	-23.0%
COc1cccc(CNC(=O)N2CC(c3noc(-c4ccncc4)n3)C2)c1	8.91µM*
CC(C)c1noc(-c2cn(C3CCCN(C(=O)c4nn(C)c5ccccc45)C3)nn2)n1 (configuration not stated)	i
CCN(CC)Cc1ccc2c(c1)CN(C(=O)c1cncc(Br)c1)CCO2	8.91µM*
SMILES	Pf Dd2 inh
Cc1ccc(Nc2c(-c3ccccn3)nc3ccc(Br)cn23)cc1	-4.1%
COc1ccc(-n2nc(C3CCCN(C(=O)c4ccccc4F)C3)[nH]c2=O)cc1 (configuration not stated)	i
N[C@H]1CN(C(=O)c2ccc(Cn3cnnn3)cc2)C[C@@H]1C1CC1	-8.9%
Cc1occc1C(=O)N1C[C@@H](CO)[C@H](c2ccccn2)C1	14.0%
CNC(=O)c1cc2cccnn2n1	4.7%[44.1 µM]
CCN(CC)CC(C)CNC(=O)c1cc(-c2ccc(Br)s2)nc2ccccc12 (configuration not stated)	11.2µM*
O=C([C@@H]1C[C@H](F)CN1S(=O)(=O)c1ccc(F)c(Cl)c1)N1CCc2ccccc2C1	-3.2%
COc1ccc(C2=NOC3(CCN(Cc4cccnc4)C3)C2)cc1 (configuration not stated)	i
Cc1noc(C)c1CN1CCc2nc(C(=O)Nc3ccccc3)oc2CC1	i
CNC(=O)N1CCC(C2CCN(S(=O)(=O)Cc3ccc(C)cc3)C2)CC1 (configuration not stated)	-13.6%
O=C(N[C@H]1CCN2C(=O)c3cc(-c4ccc5c(c4)OCO5)ccc3NC(=O)[C@H]12)C1CCCC1	-7.4%
COc1cc(CN2CCC3(CC2)Cc2ccccc2CNC3=O)ccc1F	-4.2%
COc1ccc(C(=O)N[C@@H]2CCC[C@@H]2C(=O)N2CCN(c3ncccn3)CC2)cn1	-14.0%
COc1ccc(-c2ccnc3nc(CCc4ccc(OC)c(OC)c4)nn23)cc1	-11.5%
CC(C)(Oc1nn(Cc2cccc(Cl)c2)c2ccccc12)C(=O)N1CCOCC1	-2.4%[44.1 µM]
COCCc1noc(-c2ccc(N(C)CCc3cnn(C)c3)nc2)n1	-0.3%
COCCn1cc(CN(C)Cc2ccccc2)ccc1=O	2.6%
CC(C)CCN1CCC2(CC1)C(=NC1CCCC1)NC(=O)N2c1cc(F)cc(F)c1	-27.7%
COc1ccc(OC)c(CCNC(=O)c2ccc3c(c2)N(Cc2ccccc2)CCS3)c1	-20.7%
COCC1CN(Cc2cccc(OC(F)(F)F)c2)CC12CCNCC2 (configuration not stated)	1.26µM*
Cc1cc(C)c(NC(=O)COc2ccc3c(C)cc(=O)oc3c2)c(C)c1	i
CC1=C[C@@H](CN2CCC(C(N)=O)CC2)[C@H](C(C)C)C[C@H]1Cc1nnc(-c2cccnc2)o1	i
COc1cccc(-c2nc3c(c(SCC(=O)Nc4cccc(C)c4C)n2)Cc2c(CO)cnc(C)c2O3)c1	51.6%
CN(CC1CCOCC1)C(=O)NCc1ccccc1	16.8%
COc1ccc(NC(=O)CCS(=O)(=O)c2cc(Br)cc3c2N(C(C)=O)CC3)c(OC)c1	i
SMILES	Pf Dd2 inh
N#Cc1ccc(C(=O)N2C[C@@H](CO)[C@H](c3ccccn3)C2)cc1	49.8%
O=C(Nc1cccc(C(F)(F)F)c1)c1nc2c(o1)CCN(Cc1ccccc1F)CC2	i
CCNC(=O)c1cccnc1OC1CCN(C(=O)c2ccco2)C1 (configuration not stated)	35.1%
Cc1ccc(CN2C(=O)COC[C@H]2C(=O)NC2CC2)cc1	11.0%
Cc1cc(C)cc(OCC(=O)Nc2ccc(-c3nc4ncccc4o3)cc2C)c1	-23.4%
C1=C(c2cc(-c3cccc4[nH]ccc34)cn3cncc23)CCOC1	-24.5%[44.1 µM]
O=C(CCC1CCCN(Cc2cnc(-c3ccccc3)s2)C1)Nc1ccccc1F (configuration not stated)	14.1µM*
COc1cccc(C(=O)N2CCC(C(=O)Nc3cccc(Cl)c3)CC2)c1	11.4%
COc1ncc(-c2cc3c(nc2OC)nc(CCc2ccccc2)n3C)cn1	7.94µM*
O=C(O)c1cccc(-c2n[nH]c3c2CC(=O)N(c2ccccc2)C3)c1	i
